# Source: PubChem
# Rows were chosen to be rich in hits. Some 7.5% of all compounds tested hit in one or more screens of this group.
# SMN2 splice up: enhancers of SMN2 splice variant expression. HEK293 SMN2-luciferase splicing reporter, luminescence, 30-36 h. Potency, µM (titrated, usually from 46.1 µM), for inactives: top-dose activity change, positive = activation, actives largely listed as activators. 210,000 tested, 2.8% active. AID 1458; also: % of control where 0% means no effect; nearly all actives have a fitted effect of over 55% in size
#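 HEK293 cells carry an SMN2 minigene-luciferase reporter in which exon 7 inclusion puts luciferase in frame. Cells were seeded at 2000 cells/well, attached for 10-12 hours, then exposed to compounds for 30-36 hours at 37C before ONE-Glo luminescence.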
# NPC1 promoter act: NPC1 promoter activation; Huh7 NPC1 promoter luciferase reporter, 24 h; Potency, µM (top dose mostly 9.22 µM), without a hit: at the highest dose activation, most hits filed as activators; 320,000 tested, 2.4% active; AID 485313; also: % of control where 0% means no effect; nearly all actives have a fitted effect of over 60% in size
#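 Quantitative HTS used a cell-based reporter: Huh7 cells stably bearing the NPC1 promoter upstream of luciferase were treated with compounds for 24 h, and promoter activation was read as luminescence.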
# ELG1 genotox: genotoxicity induction in ELG1-luciferase HEK293T cells; HEK293T ELG1-luciferase reporter, luminescence, 16 h; Potency, µM (top dose mostly 46 µM), for the others: top-dose activity change, positive = activation, actives largely listed as activators; 330,000 tested, 1.3% active; also: % of control where 0% means no effect; nearly all actives have a fitted effect of over 60% in size
#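 Reporter readout depends on ELG1 protein level, which increases with genetic stress. After 16 hr compound exposure at 37 °C, luciferase activity was quantified using ONE-Glo.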
# Rab9 promoter act: activates the Rab9 promoter; Huh7 Rab9 promoter-luciferase reporter, luminescence, 24 h; Potency, µM (highest dose often 9.22 µM), without a hit: top-dose activation, negative = inhibition, hits mostly activators; 320,000 tested, 2.8% active; AID 485297; also: % of control where 0% means no effect; nearly all actives have a fitted effect of over 60% in size
#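 Steps: seed 1500 Huh7 Rab9-luc cells per well, rest 2 h at 37 °C; add compound in DMSO; incubate 24 h; add luciferase reagent, 10 min ambient; read luminescence.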
# FLuc counter: counter-screen for miR-21 project: firefly luciferase inhibitors or activators | purified FLuc, Km substrates, luminescence inhibition | Potency, µM (titrated, usually from 57.5 µM), without a hit: at the top dose activity change, negative = inhibition, usual class: inhibitors | 360,000 tested, 6.9% active;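 also: plate controls were vehicle for no effect and reference inhibitor for full effect; nearly all actives have a fitted effect of over 55% in size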
# Target sequence (P08659 whole entry, looked up): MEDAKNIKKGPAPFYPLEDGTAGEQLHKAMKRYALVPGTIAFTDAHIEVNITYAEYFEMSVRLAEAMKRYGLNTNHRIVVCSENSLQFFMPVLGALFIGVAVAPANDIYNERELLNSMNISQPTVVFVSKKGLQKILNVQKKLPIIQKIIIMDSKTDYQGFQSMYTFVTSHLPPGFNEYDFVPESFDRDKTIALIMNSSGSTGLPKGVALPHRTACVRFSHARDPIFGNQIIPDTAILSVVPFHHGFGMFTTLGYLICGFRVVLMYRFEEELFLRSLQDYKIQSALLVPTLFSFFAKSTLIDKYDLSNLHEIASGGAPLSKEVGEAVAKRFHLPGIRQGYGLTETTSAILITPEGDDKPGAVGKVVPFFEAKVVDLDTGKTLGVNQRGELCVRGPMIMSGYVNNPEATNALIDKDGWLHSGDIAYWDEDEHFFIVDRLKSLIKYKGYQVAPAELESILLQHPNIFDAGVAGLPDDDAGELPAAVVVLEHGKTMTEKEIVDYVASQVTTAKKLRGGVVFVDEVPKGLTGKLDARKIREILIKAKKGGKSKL
#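 Biochemical qHTS of compounds, final roughly 60 µM downward over six points, against 10 nM purified firefly luciferase using Km concentrations of substrates (10 uM D-luciferin, 10 uM ATP) in Tris acetate pH 7.5 buffer; luminescence output.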
# KinaseGlo FLuc: blocks Kinase-Glo luciferase, a counter-screen artifact; Q27757; Kinase-Glo luciferase, ATP luminescence, 8 min; Potency, µM (titrated, usually from 38.3 µM), without a hit: top-dose activity change, negative = inhibition, actives largely listed as inhibitors; 200,000 tested, 0.28% active; also: % is scaled to controls: 0 for no effect and ±100 for the full control effect; nearly all actives have a fitted effect of over 60% in size
#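 Luminescence was the read-out, taken after 8-minute incubation at ambient temperature. Luciferase turned over luciferin with 10 uM ATP in imidazole pH 7.2 buffer containing KCl, MgCl2, Tween 20 and BSA.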
# The depositor's hits bear a star; ? = inconclusive; / = no result shown. Calls follow the shape of the dose curve; as a rule, active = well fitted curve in the direction sought with a large enough effect; inconclusive = small, poorly fitted or top-dose-only effect, or another doubt; inactive = no such curve, though single readings can be large; an effect the other way counts as inactive or inconclusive. Potency is read from the fitted curve at half-maximal effect.
SMILES,SMN2 splice up,NPC1 promoter act,ELG1 genotox,Rab9 promoter act,FLuc counter,KinaseGlo FLuc
Cc1cc2c3nonc3ccc2n1-c1ccccc1,-22%,-4%,-3%,-3%,-15%,-4%
O=C(NNC1=NS(=O)(=O)c2ccccc21)c1cccc([N+](=O)[O-])c1,/,14%,2%,3%,12µM*,/
COc1ccc(S(=O)(=O)N2Cc3ccccc3CC2C(=O)Nc2nccs2)cc1 (centres undefined),?,18%,12%,6%,-13%,4%
C=CCn1c(C)cc(C(=O)COC(=O)c2ccc(N)c([N+](=O)[O-])c2)c1C,13µM*,4µM*,2.6µM*,1.3µM*,3µM*,-1%
O=C(O)c1ccccc1-c1ccc(/C=C2\SC(=O)N(c3ccccc3)C2=O)o1,/,2.5µM*,?,2µM*,13µM*,/
Cc1cccc(NC(=O)c2cnc3scc(C)n3c2=O)c1,13µM*,3.2µM*,16%,3.2µM*,8.5µM*,-2%
CS(=O)(=O)N1N=C(c2ccc(Br)cc2)CC1c1cccs1 (centres undefined),29%,?,?,?,15µM*,-8%
COc1ccc(N2CCN(C(=O)CSc3nc4ccccc4nc3Cc3ccc(Cl)cc3)CC2)cc1,/,/,/,/,-8%,/
Cc1ccc(NC(=O)Cn2nc(-c3ccco3)ccc2=O)cc1Cl,/,1%,-1%,0%,-3%,/
Cc1ccc(C)c(C(=O)COC(=O)CCCC(=O)Nc2cc(C(F)(F)F)ccc2Cl)c1,-10%,-2%,-1%,0%,4.8µM*,-1%
Cc1ccc(Cn2ccc(-c3cnc(-c4ccccc4)s3)n2)cc1,-43%,?,?,?,11µM*,17%
FC(F)(F)c1cccc(-c2nn[nH]n2)c1,4%,-1%,2%,7%,?,1%
C/C(=N\Nc1nc(-c2ccccn2)nc2ccccc12)c1ccc(F)cc1,/,-20%,-1%,-21%,-3%,/
Cc1ccc(NC(=O)CCSc2nc(C)cc(C)n2)cc1,-21%,-1%,1%,-3%,-4%,-2%
CCN(CC)C(=O)CSc1nc2c(sc(=S)n2-c2ccccc2)c(=O)n1-c1ccc(OC)c(OC)c1,/,-5%,-4%,-8%,2%,/
O=C(N/N=C/c1cccs1)c1ccc(NC(=O)c2ccccc2Cl)cc1,/,1%,-3%,-2%,-4%,/
CC(C)(C)NC(=O)CSc1nnc(NC(=O)c2ccccc2Cl)s1,15%,10%,7%,11%,17µM*,-7%
CCCCOc1cccc(C(=O)N(Cc2ccc(Br)o2)C2CCS(=O)(=O)C2)c1 (centres undefined),/,/,/,/,-4%,/
COc1cccc(C(=O)NC2C(=O)N3C(C(=O)O)=C(COC(C)=O)CSC23)c1 (centres undefined),/,0%,0%,-2%,21µM*,/
Cc1cccc(Nc2nnc(SCC(=O)Nc3ccccc3[N+](=O)[O-])s2)c1,3%,3%,-5%,12%,7.6µM*,-3%
O=C(NNS(=O)(=O)c1ccc(F)cc1)C1CC(c2cccnc2)=NO1 (centres undefined),-8%,-2%,-2%,10%,-5%,3%
COC(=O)c1sccc1N/N=C/c1ccc(OC)c(OC)c1OC,14µM*,?,?,?,15µM*,-3%
Cc1ccc(NC(=O)CSc2ncccc2C(=O)Oc2cccc([N+](=O)[O-])c2)cc1Cl,11µM*,4.5µM*,23µM*,?,?,-2%
CN(C(=O)CSc1nnc(-c2cccnc2)o1)C1CCCCC1,/,-1%,1%,-1%,-2%,/
CCOC(=O)N1CCN(c2nc(-c3ccc(Cl)cc3)cs2)CC1,-26%,3%,?,7%,17µM*,-5%
SMILES,SMN2 splice up,NPC1 promoter act,ELG1 genotox,Rab9 promoter act,FLuc counter,KinaseGlo FLuc
O=C1COc2ccc(-c3csc(NCC4CCCO4)n3)cc2N1 (centres undefined),-24%,5%,11%,27%,17µM*,-1%
CCn1c(O)c(C=Nc2ccccc2)sc1=S,/,?,?,2.8µM*,9.5µM*,/
CC(=O)NCC(=O)N1CCCC(C(=O)c2ccc(Oc3ccccc3)cc2)C1 (centres undefined),/,-2%,-3%,0%,-11%,4%
O=C(Nc1ccc2c(c1)OCO2)c1ccc(N2CCCC2)c([N+](=O)[O-])c1,24%,14%,3%,-1%,19µM*,1%
O=C(Nc1ccccc1)Nc1ncc([N+](=O)[O-])s1,4µM*,?,?,?,1.5µM*,-6%
Cc1oc(C(C)(C)C)cc1C(=O)Nc1cccc(C(=O)O)c1,?,0.71µM*,?,3.2µM*,12µM*,-4%
